Source: PubChem
The list is not random: actives were taken first. Their share in the collection is about 11%.
USP17 inh: inhibitors of human USP17 deubiquitinase | purified USP17, Ub-rhodamine cleavage fluorescence, 3 h | inhibition, % at 50 µM | actives 6.5% (n = 47,000)
USP30 block: blocks human USP30 ubiquitin-rhodamine cleavage | purified USP30, Ub-rhodamine cleavage fluorescence | inhibition, % at 25 µM | actives 5.3% (n = 47,000)
USP28 inh: human USP28 deubiquitinase inhibition. Q96RU2. inhibition, % at 25 µM. actives 3% (n = 47,000). purified USP28, Ub-rhodamine cleavage fluorescence, 30 min
Each line names hits and unclear results; the compound was inactive in the other large screens. Cut-off read from the data, not from the text of the source: active = inhibition above about 30%; inactive = the rest.

CC(C)[C@H](NC(=O)C1CCN(C(=O)[C@@H](N)Cc2ccccc2)CC1)C(=O)NCc1ccc(F)cc1	none
COc1cc(OC)cc(C(=O)Nc2ccc(Cn3cncn3)cc2)c1	none
Cc1cc2c(C)ccc(C)c2nc1SCC(=O)N1CCCCC1C (centres undefined)	none (no result: USP30 block, USP28 inh)
COCCCn1c(SCCc2ccccc2)nc2cc(OC)c(OC)cc2c1=N	USP17 inh 43
Cn1ccnc1CN1CCC2(CC1)CN(c1ncccn1)c1ccccc12	none (no result: USP30 block, USP28 inh)
COc1ccc(OCCCn2c(CNC(=O)c3ccco3)nc3ccccc32)cc1	USP17 inh 40.7, USP30 block 48.2
COc1ccccc1CNC(=O)C1CCCN(c2nc3c(C)cc(C)cc3s2)C1 (centres undefined)	none
CC(=O)c1cc2c(cc1NC(=O)c1oc3c(c1C)-c1[nH]ncc1CC3)OCO2	USP17 inh 43
COc1ccc(N/C=C/c2onc(-c3c(Cl)cccc3Cl)c2C#N)c(OC)c1	none
COc1ccc(Nc2cc(C(=O)NCCCN(CC(C)C)CC(C)C)c3ccccc3n2)cc1	none
CCCn1c(-c2ccc(OC)cc2)nc2ccccc21	none (no result: USP30 block, USP28 inh)
O=C(NCCCS(=O)(=O)N1CCN(c2ncccn2)CC1)c1ccc(F)cc1	none
O=S(=O)(Nc1ccccc1-c1ccccc1)c1ccccc1F	none
O=C(Nc1ccc(F)cc1)c1cn(CC(O)c2ccc3c(c2)OCO3)nn1 (centres undefined)	none
O=C(Nc1ccc(Cl)c(Cl)c1)c1cccc(N2CCCCS2(=O)=O)c1	USP28 inh 34
CC(NC(=O)[C@H](C)NC(=O)C1CCN(C(=O)[C@H](Cc2ccccc2)NC(=O)OC(C)(C)C)CC1)c1ccccc1 (some centres undefined)	none
Cc1ccc(S(=O)(=O)N[C@@H](C(=O)N2CCC(C(=O)N[C@@H](Cc3ccccc3)C(=O)O)CC2)C(C)C)cc1	none
N#C/C(=C\c1cn(CCC(N)=O)c2ccccc12)c1nc2ccccc2[nH]1	USP17 inh 39.6
O=S(=O)(Nc1ccc(Oc2ccccc2)cc1)c1ccccc1F	USP17 inh 34.4, USP30 block 40.7, USP28 inh 31.7
O=C(Nc1ccc2nnc(C3CC3)n2c1)NC1CCCCC1	none
COc1ccc(C(=O)Nc2cc3c4c(c2)CC(=O)N4CCC3)cc1	USP28 inh 49
CC(C)N1CC[C@@H]2[C@H]1C(=O)NC[C@H](CCC(=O)N1CCN(c3ccccn3)CC1)N2C	USP30 block 39, USP28 inh 42
CN(CC1(C)CCOCC1)S(=O)(=O)Cc1ccccc1Cl	none
COC(=S)NC(=O)/C=C/c1ccccc1	USP30 block 32.4
CCS(=O)(=O)N1CCc2cc(C(=O)Nc3ccc4c(c3)OCCO4)ccc21	USP28 inh 93
COc1ccc(-c2nc(-c3cccc(-c4ccnn4C)c3)no2)cc1	none
COc1ccc(CCN(C)c2ncnc3c2[nH]c2ccccc23)cc1OC	none
Cc1ccc(CN2CC[C@@H]3[C@H](CC2)N(S(C)(=O)=O)CCS3(=O)=O)cc1	none
O=C(Nc1ccc(-c2noc(-c3cccc(Cl)c3)n2)cc1)c1cccc(Br)c1	none
CCOC(=O)c1c(C)oc2ncnc(N(CCO)c3ccccc3)c12	none
O=C(COc1nsnc1N1CCOCC1)Nc1ccccc1F	none
CC(C)=CCCC1(C)OC2=C(C(=O)c3cc(O)cc(O)c3C2=O)[C@H]2C=C(C)CC[C@H]21 (some centres undefined)	USP17 inh 86
COc1ccc(CNC(=O)c2ccc(-c3nnc(-c4ccccc4)o3)cc2)cc1OC	USP30 block 42
Cc1ccc(CSc2nc3c(c(N(C)C)n2)CCCC3)cc1	USP30 block 33.0, USP28 inh 47.2
Cc1cc2nc(Oc3cccc(Cl)c3)c3ccccc3n2n1	USP17 inh 62
Cc1cccc(C2c3[nH]c4ccccc4c3C[C@H]3C(=O)N(c4ccc5c(c4)OCCO5)C(=O)N23)c1 (some centres undefined)	none
COc1ccc(-c2nn(-c3ccccc3)cc2C(=O)N2CCN(CCN3CCCC3)CC2)cc1OC	none
CC(=O)CN1CC2(CCN(Cc3ccccc3)CC2)COc2ccccc2S1(=O)=O	none
O=C(NCc1cnn2ccccc12)c1ccc(Cn2ccnc2)cc1	none
O=C(CCCn1c(SCC(=O)Nc2cccc(C(F)(F)F)c2)nc2ccccc2c1=O)NCCc1ccccc1	USP30 block 35.4
C[C@H](NC(=O)[C@H](Cc1ccccc1)NC(=O)N1CCn2c1nc1ccccc12)C(=O)O	none
COc1ccc(Oc2cc3n(c(=O)n2)CCc2cc(OC)c(OC)cc2-3)cc1	none
COc1ccc(-c2nc(-c3cccc(-c4ccn[nH]4)c3)no2)cc1F	none
O=C(NC1CCCCCC1)c1cc(-c2cccnc2)n[nH]1	none
COc1ccc(N(C)S(=O)(=O)c2cccc(C(=O)OC(C)C(=O)Nc3cccc(C(C)=O)c3)c2)cc1 (centres undefined)	none
Cc1c(-c2ccccc2)nn2c1NC(=O)CC2C(=O)Nc1ccc2c(c1)OCO2 (centres undefined)	USP17 inh 47
O=C(Nc1cccc(Cl)c1Cl)c1ccc(N2CCCC2)nn1	none (no result: USP17 inh)
CC1CS(=O)(=O)N(c2ccc(C(=O)Nc3ccc4c(c3)OCCO4)cc2)C1=O (centres undefined)	USP17 inh 56, USP28 inh 79
O=C(NCc1noc(Cc2ccccc2)n1)C1CCCC1	none
O=[N+]([O-])c1ccc2nc(/C=C/c3cc4ccccc4nc3N3CCOCC3)sc2c1	none
COc1ccc(NC(=O)c2ccnc(Nc3cccc(C)c3)c2)cc1	none
COc1cccc(OCCCn2c(C(C)NC(=O)c3ccco3)nc3ccccc32)c1 (centres undefined)	USP17 inh 50.8
COc1ccc(-n2c(-c3ccccc3)cn3c(-c4ccccc4)c(-c4ccccc4)nc23)cc1	USP17 inh 54.8, USP30 block 59.2
O=C(COC(=O)c1ccc2ncsc2c1)Nc1ccc(F)c(F)c1	none
Cc1cc(C)cc(NC(=O)N2CCC(c3nnc(-c4ccccc4)o3)CC2)c1	USP30 block 35
COc1cc(N2CCCC3(CCC(=O)N3CC3CC3)CC2)ncn1 (centres undefined)	none
CNC(=O)CC1NC(=O)c2csc(n2)-c2ccc(-c3nc(C4=NC(C(=O)N5CCCC5C(N)=O)CO4)cs3)nc2-c2csc(n2)-c2csc(n2)C(C(O)c2ccccc2)NC(=O)CNC(=O)c2nc(sc2COC)C(C(C)C)NC(=O)c2nc1sc2C (centres undefined)	USP17 inh 75, USP28 inh 42
Cc1nnc(NC(=O)c2cn(-c3ccc(Br)cc3)nn2)s1	USP30 block 34.1
O=C(Cc1ccccc1F)NCC(=O)Nc1nc2ccccc2[nH]1	none
CCCc1cc(C2CCCN2C(=O)c2cc(-c3ccccc3)on2)no1 (centres undefined)	none
Cc1c(CNCC(C)c2ccccc2)c(C(=O)O)c(C)n1-c1ccccc1 (centres undefined)	none
Cn1nccc1C(=O)N1CC(C(=O)Nc2ccc(F)cc2)C2(CCOCC2)C1 (centres undefined)	none
Cc1ccc(CSc2ccc3nnc(-c4cccnc4)n3n2)cc1	none (no result: USP30 block, USP28 inh)
O=C(Cn1c(=O)n(CC2CCCO2)c(=O)c2ccccc21)Nc1c(Cl)cccc1Cl (centres undefined)	none
O=C(c1ccc(Cl)cc1)N(c1ccccn1)C1CCCCC1	USP17 inh 87, USP30 block 81, USP28 inh 48
Cc1cc(C)n2cnc(C#N)c2n1	none
COc1ccc(C)cc1N(CC(=O)N1CCOCC1)S(=O)(=O)c1ccc(C)cc1	none
Cc1cc(O)cc2oc3cc(O)cc(O)c3c(=O)c12	none
O=C(NCc1ccc(Cl)cc1)NCc1cnn2ccccc12	USP30 block 39.0
